{"source": "PubChem BioAssay (Tox21)", "note": "Records with an inconclusive call do not appear. Active and inactive are the calls of the source. Calls come from the whole dose curve. % is set by controls: 0 for no effect and ±100 for the full control effect."}
{"biological_target": "Muscarinic acetylcholine receptor M1 (Homo sapiens) (UniProt P11229)", "sequence (P11229 whole entry, looked up)": "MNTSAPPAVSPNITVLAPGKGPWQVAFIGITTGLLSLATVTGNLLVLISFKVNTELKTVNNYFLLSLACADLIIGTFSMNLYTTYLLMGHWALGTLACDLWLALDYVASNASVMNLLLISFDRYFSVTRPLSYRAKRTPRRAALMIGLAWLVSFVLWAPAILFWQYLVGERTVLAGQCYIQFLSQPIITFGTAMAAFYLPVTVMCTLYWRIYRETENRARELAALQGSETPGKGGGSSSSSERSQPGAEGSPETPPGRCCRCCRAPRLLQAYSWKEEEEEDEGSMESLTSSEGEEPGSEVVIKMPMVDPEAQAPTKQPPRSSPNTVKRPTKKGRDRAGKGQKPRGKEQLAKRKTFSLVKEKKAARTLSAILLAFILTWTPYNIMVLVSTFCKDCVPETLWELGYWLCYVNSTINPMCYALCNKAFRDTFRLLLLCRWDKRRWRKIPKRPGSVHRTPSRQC", "assay": "Cholinergic receptor muscarinic 1 (CHRM1) small molecule antagonists, cell-based qHTS assay (AID 1963588); note: nearly all actives have a fitted effect of over 40% in size", "settings": "CHRM1-CHO antagonist mode, calcium flux fluorescence; series mostly up to 61.5 µM; activity, negative = inhibition: at the top concentration", "source_text": "National Center for Advancing Translational Sciences [NCATS]\nDivision of Preclinical Innovation [DPI]\nU.S. Environmental Protection Agency [EPA]\nNational Institutes of Environmental Health Sciences [NIEHS]\nNational Toxicology Program [NTP]\nU.S. Food and Drug Administration [FDA]\nThe CHRM1 is a muscarinic receptor. This receptor plays a crucial role in learning and memory processes and has long been identified as a promising therapeutic target for the improvement of cognitive decline in Alzheimer's disease (AD). The CHRM1-CHO cell line stably expressing human muscarinic acetylcholine receptor M1 (CHRM1) can be used for screening agonists and antagonists of interactions between CHRM1 and its ligands. The CHRM1-CHO Calcium Flux Assay is a homogeneous fluorescence-based assay for detecting the intracellular calcium level using FDSS kinetic plate reader system.\nTox21 Assay Protocol Summary:\nCHRM1-CHO cells were dispensed at 1000 cells/3uL/well in 1536-well black-clear bottom plates using a Multidrop Dispenser. After the assay plates were incubated at a 37 C/5% CO2 incubator for 18 h, 3 uL of Dye Loading Buffer was transferred to the assay plate by a Flying Reagent Dispenser. The assay plates were incubated at 37 C for 1h. For antagonist mode, 23 nL of compounds dissolved in DMSO, positive controls or DMSO only was transferred to the assay plate by a pin tool. After 5 min incubation at room temperature, 1.5 uL of acetylcholine at 50nM was added to each well. The fluorescence intensity in the plates was measured using FDSS 7000EX kinetic plate reader for 3 min at 1 sec intervals. Each test compound was measured at 15 concentrations in three independent runs."}
{"compound": "O=C(CBr)Nc1ccc(Cl)cc1C(=O)c1ccccc1F", "activity, negative = inhibition": "0.415% [at 28.3 µM] (inactive)"}
{"compound": "CCCC(C)C1(CC)C(=O)N=C(S)NC1=O", "note": "(stereo not given)", "activity, negative = inhibition": "2.18% [at 28.3 µM] (inactive)"}
{"compound": "CC(C)O.CC(C)O.OCCN(CCO)CCO.OCCN(CCO)CCO.[Ti]", "activity, negative = inhibition": "4.3% (inactive)"}
{"compound": "CCn1cc[n+](C)c1", "note": "(tested in a mixture with another compound)", "activity, negative = inhibition": "-10.3% (inactive)"}
{"compound": "CCN(CC)C(=O)[C@@H]1C=C2c3cccc4[nH]cc(c34)C[C@H]2N(C)C1", "activity, negative = inhibition": "-20.7% [at 160 µM] (inactive)"}
{"compound": "CCOc1nc(C(Cl)(Cl)Cl)ns1", "activity, negative = inhibition": "1.04% (inactive)"}
{"compound": "CCS(=O)(=O)c1cccnc1S(=O)(=O)NC(=O)Nc1nc(OC)cc(OC)n1", "activity, negative = inhibition": "-19.4% (inactive)"}
{"compound": "Cc1cnc2c(C(=O)O)c(Cl)ccc2c1", "activity, negative = inhibition": "-7.17% (inactive)"}
{"compound": "O=c1[nH]c(Cl)c(Cl)cc1Cl", "activity, negative = inhibition": "9.19% (inactive)"}
{"compound": "CC(C)c1c(CN(C)C(C)Cc2ccccc2)n(C)n(-c2ccccc2)c1=O", "note": "(stereo not given)", "activity, negative = inhibition": "-26% [at 28.3 µM] (inactive)"}
{"compound": "O=C1CCCCC1Cl", "note": "(stereo not given)", "activity, negative = inhibition": "28.2% (inactive)"}
{"compound": "CC(O)C#N", "note": "(stereo not given)", "activity, negative = inhibition": "-1.23% (inactive)"}
{"compound": "CCCSP(=O)(OCC)Oc1ccc(Br)cc1Cl", "note": "(stereo not given)", "activity, negative = inhibition": "2.33% [at 28.3 µM] (inactive)"}
{"compound": "CCOP(=S)(OCC)Oc1ccc(S(C)=O)cc1", "note": "(stereo not given)", "activity, negative = inhibition": "8.91% (inactive)"}
{"compound": "CNC(=O)Oc1cccc(N=CN(C)C)c1", "activity, negative = inhibition": "13.4% (inactive)"}
{"compound": "CCCSP(=S)(OCC)Oc1ccc(Cl)cc1Cl", "note": "(stereo not given)", "activity, negative = inhibition": "-3.55% (inactive)"}
{"compound": "c1ccc2c(c1)[nH]c1cnccc12", "activity, negative = inhibition": "13.4% (inactive)"}
{"compound": "COP(=S)(OC)Oc1nc(Cl)c(Cl)cc1Cl", "activity, negative = inhibition": "4.64% (inactive)"}
{"compound": "COc1c2c(cc3c1OCO3)CCN(C)C2", "activity, negative = inhibition": "-18.7% [at 28.3 µM] (inactive)"}
{"compound": "O=C(NC(=O)c1c(F)cccc1F)Nc1cc(Cl)c(OC(F)(F)C(F)F)c(Cl)c1", "activity, negative = inhibition": "3.84% (inactive)"}
{"compound": "O=C1OC(c2ccc(O)c(S(=O)(=O)O)c2)(c2ccc(O)c(S(=O)(=O)O)c2)c2c(Br)c(Br)c(Br)c(Br)c21", "activity, negative = inhibition": "-22.7% [at 28.3 µM] (inactive)"}
{"compound": "CC(C)(C)NC[C@H](O)c1ccc(O)cc1Cl", "activity, negative = inhibition": "13.7% [at 28.3 µM] (inactive)"}
{"compound": "CCCC[N+](=O)[O-]", "activity, negative = inhibition": "-0.408% (inactive)"}
{"compound": "CC(=O)/C=C/c1ccc2c(c1)OCO2", "activity, negative = inhibition": "-13.5% (inactive)"}
{"compound": "CCOC1Oc2ccc(OS(C)(=O)=O)cc2C1(C)C", "note": "(stereo not given)", "activity, negative = inhibition": "-17.5% (inactive)"}
{"compound": "Nc1ccccc1C(=O)OC/C=C/c1ccccc1", "activity, negative = inhibition": "-0.963% (inactive)"}
{"compound": "O=C(Cl)C(Cl)(Cl)Cl", "activity, negative = inhibition": "-1.92% (inactive)"}
{"compound": "CCCCCCCCCC(=O)O[C@H]1CC[C@H]2[C@@H]3CCC4=CC(=O)CC[C@@H]4[C@H]3CC[C@]12C", "activity, negative = inhibition": "-6.17% [at 28.3 µM] (inactive)"}
{"compound": "Oc1c(Cl)cc(Cl)cc1Cl", "Potency": "inactive"}
{"compound": "O=C(O)c1cc[c]([Hg][Cl])cc1", "activity, negative = inhibition": "13.5% (inactive)"}
{"compound": "Oc1ccc(C2(c3ccc(O)cc3)CCCCC2)cc1", "activity, negative = inhibition": "-27% (inactive)"}
{"compound": "CC(=O)O[C@H]1CC[C@@]2(C)C(=CC[C@@H]3[C@@H]2CC[C@]2(C)C(=O)CC[C@@H]32)C1", "activity, negative = inhibition": "-17.2% (inactive)"}
{"compound": "Oc1cc(Cl)c(Cl)c(Cl)c1", "activity, negative = inhibition": "-1.36% (inactive)"}
{"compound": "O=C(O)c1ccccc1C(=O)Nc1cccc2ccccc12", "activity, negative = inhibition": "41.5% (inactive)"}
{"compound": "N#CCc1ccc(Cl)cc1", "activity, negative = inhibition": "47.3% (inactive)"}
{"compound": "Nc1ccc(N=Nc2ccccc2)cc1", "activity, negative = inhibition": "39% (inactive)"}
{"compound": "CSSC", "activity, negative = inhibition": "-12.2% (inactive)"}
{"compound": "Nc1ccc(Cl)cc1C(=O)c1ccccc1F", "activity, negative = inhibition": "11.1% [at 28.3 µM] (inactive)"}
{"compound": "Oc1ccc2c3c1O[C@H]1[C@@H](O)C=C[C@H]4[C@@H](C2)NCC[C@@]341", "activity, negative = inhibition": "17.7% (inactive)"}
{"compound": "CCOC(=O)C(SP(=S)(OC)OC)c1ccccc1", "note": "(stereo not given)", "activity, negative = inhibition": "14% (inactive)"}
